PLK1 kinase inh – blocks human PLK1 kinase activity | AID 619 | recombinant PLK1 kinase, TR-FRET peptide phosphorylation | 97,000 tested, 0.53% active | inhibition, % at 10 µM;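 active = inhibition of 50% or more in the single-concentration screen; inactive = inhibition below 50%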;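 also: 0% = DMSO max control and 100% = H-89 dihydrochloride min control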
Plk1 PBD FP – inhibitors of human Plk1 polo box domain binding. Plk1 PBD phosphopeptide binding, fluorescence polarization. inhibition, %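 (tested at about 20 µM)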. 97,000 tested, 0.13% active; in the data active = inhibition above about 34%, passing the limit was not always enough
PKA inh – PKA (human) kinase inhibition; inhibition, % at 6 µM; PKA Kemptide phosphorylation, Kinase-Glo ATP luminescence; 65,000 tested, 0.1% active;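 active = inhibition above the screen-wide mean inhibition plus 3 SD, cut at about 21% in these data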
ROCK2 blocker – blocks human Rho kinase 2 activity; O75116; purified ROCK2, Kinase-Glo ATP depletion luminescence; inhibition, % at 6 µM; 60,000 tested, 0.35% active;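 active = inhibition above the screen-wide mean inhibition plus 3 SD, cut at about 18% in these data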;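 also: plate controls were DMSO wells for no effect and Y-27632 control wells after no-enzyme background subtraction for full effect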
PLK1 inh conf – confirmation of human PLK1 kinase inhibitors. shares compounds with PLK1 kinase inh. recombinant PLK1 kinase, TR-FRET peptide phosphorylation. inhibition, % at 10 µM. 210 tested, 20% active. AID 744;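 active = inhibition at or above 50% in each of two repeat confirmation tests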;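 also: 0% = DMSO max control and 100% = H-89 kinase-blocked min control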
TR-FRET interf – counter-screen for Plk1 inhibitors: compound assay interference; inhibition (interference), % at 10 µM; shares compounds with PLK1 kinase inh; Plk1 TR-FRET assay interference, compound added post-reaction; 210 tested, under 10 active;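 active = both duplicate runs show 50% or greater inhibition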;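 also: 0% = DMSO max control and 100% = H-89 min control inhibited reaction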
Redox H2O2 DR – redox cycling H2O2 generation counter-screen for Plk1 PBD; shares compounds with Plk1 PBD FP; DTT; EC50, µM; 120 tested, under 10 active; AID 876; call rule not given here
Numbers without * were called inactive; . = no result shown. Shown are actives, neighbours in structure and some others; about 0.74% of the full set was active somewhere.

SMILES | PLK1 kinase inh | Plk1 PBD FP | PKA inh | ROCK2 blocker | PLK1 inh conf | TR-FRET interf | others
Nc1ncnc(Nc2ccccc2C(F)(F)F)n1 | 72* | -6 | 9 | 8 | 70* | -43
O=C(Oc1cccc2c(=O)[nH]ccc12)c1ccccc1 | -9 | 11 | 2 | 18* | . | .
COc1ccc(OC)c(N(CC(=O)Nc2cccnc2)S(=O)(=O)c2ccccc2)c1 | -2 | -2 | . | . | . | .
COc1ccc(NC2CC(=O)N(C(C)C)C2=O)cc1 (stereo not drawn) | 54* | 10 | 9 | 4 | . | .
CCCCCOC(=O)Cn1c(=O)oc2ccccc21 | . | . | 4 | 3 | . | .
CCCc1[nH]nc2c1C(c1ccc(O)c(OC)c1)C(C#N)=C(N)O2 (stereo not drawn) | 109* | 0 | -2 | 2 | -3 | -46
CCOC(=O)C1CCCN(C(=S)Nc2cc(C)cc(C)c2)C1 (stereo not drawn) | -14 | 0 | . | . | . | .
O=C(CSc1ncnc2nc[nH]c12)c1ccccc1 | 4 | -8 | . | . | . | .
c1ccc(-c2csc(Nc3ccc4c(c3)OCCO4)n2)cc1 | -7 | 4 | . | . | . | .
Cc1ccc(CC2CC(=O)N(c3cc(C)on3)C2=O)cc1 (stereo not drawn) | 70* | 6 | 1 | 4 | -10 | -54
CCCNC(=O)CS(=O)Cc1nc(-c2ccc(OC)cc2)oc1C (stereo not drawn) | 67* | -24 | 0 | 1 | . | .
CCOC(=O)c1c(-c2cccs2)csc1NC(=O)CC(C)C | 5 | -17 | . | . | . | .
CCSCCOC(=O)C1=C(C)NC(=O)NC1c1ccc2c(c1)OCO2 (stereo not drawn) | -14 | 24 | -13 | -2 | . | .
O=c1c(Sc2ccccc2)c(C(F)(F)F)[nH]n1-c1ccccc1 | -7 | -4 | . | . | . | .
O=C(CCc1ccccc1)N1CCN(CCO)CC1 | 74* | 21 | 7 | 2 | -10 | -48
CS(=O)(=O)NCCSc1nnnn1-c1ccccc1 | -5 | 6 | -1 | 0 | . | .
CCCCOC(=O)CCn1c(=S)oc2ccccc21 | 125* | 13 | 7 | 4 | -8 | -52
S=c1sc2c(N3CCOCC3)ncnc2n1-c1ccccc1 | 62* | 21 | 8 | 4 | . | .
COc1ccc(C(C)=O)c2c(O)cccc12 | -5 | 8 | 9 | 4 | . | .
COc1ccc(N(C)C2=NS(=O)(=O)c3ccccc32)cc1 | 6 | 54* | . | . | . | . | Redox H2O2 DR=>50
COc1cc2c(cc1NC(=O)COc1ccccc1OC)oc1ccccc12 | -3 | -36 | . | . | . | .
Cc1nc2ccccc2n1C(=O)c1cc(-c2ccc(Br)cc2)nc2ccccc12 | -12 | -13 | . | . | . | .
Cc1cc(N2C(=O)C3CC=CCC3C2=O)no1 (stereo not drawn) | -6 | 2 | . | . | . | .
Cc1[nH]nc2c1C(c1ccsc1)C(C#N)=C(N)O2 (stereo not drawn) | 52* | -2 | . | . | . | .
CCCSc1nnc(-c2c[nH]c3ccccc23)n1CC | 60* | 1 | -5 | -2 | . | .
SMILES | PLK1 kinase inh | Plk1 PBD FP | PKA inh | ROCK2 blocker | PLK1 inh conf | TR-FRET interf | others
COc1ccc(OC)c(-n2c(SC)nnc2-c2c[nH]c3ccccc23)c1 | 68* | 24 | 1 | 2 | . | .
N#Cc1c(NC(=O)CSc2ncnc3sccc23)oc(-c2ccco2)c1-c1ccco1 | 77* | -4 | 8 | 4 | -9 | -53
Cc1nc2c([nH]1)C1(CCN(Cc3ccccc3)CC1)C(C#N)=C(N)O2 | 70* | 1 | 10 | 3 | 72* | -56
CCOc1ccc(C2Oc3nc(SC)nnc3-c3ccccc3N2C(C)=O)cc1OC (stereo not drawn) | . | . | -7 | 2 | . | .
CCOC(=O)C1=C(CSc2nc(-c3ccncc3)ccc2C#N)OC(N)=C(C#N)C1c1ccc(OC)cc1 (stereo not drawn) | 2 | -26 | . | . | . | .
COC(=O)c1ccccc1NC(=O)CSc1nc(N)cc(N)n1 | 71* | 42 | 9 | 3 | -5 | -44
CN1/C(=N\O)c2cccc3cccc1c23 | -9 | -14 | 10 | 37* | . | .
CCN1CCN(CCCNc2ncnc3nc[nH]c23)CC1 | . | . | 7 | 7 | . | .
CC1C(=O)CC(c2ccco2)NC1c1ccco1 (stereo not drawn) | -7 | -24 | . | . | . | .
C=CCSc1nc(-c2ccccc2)c2cc(Cl)ccc2n1 | 78* | 13 | . | . | -9 | -51
CC(C)N1C(=O)CC(Nc2ccc(N3CCOCC3)cc2)C1=O (stereo not drawn) | 1 | 18 | . | . | . | .
COc1ccc(C(=O)CC(Nc2ccc([N+](=O)[O-])cc2)c2ccc(Cl)cc2)cc1 (stereo not drawn) | -3 | -7 | . | . | . | .
CC1(c2ccccc2)NC(=O)N(CC(=O)Nc2ccc3c(c2)OCO3)C1=O (stereo not drawn) | 91* | -1 | . | . | -11 | -52
Clc1ccc(OCCN2CCN(c3ncnc4sccc34)CC2)cc1 | . | . | 36* | 10 | . | .
O=C(CC(=O)N/N=C\c1c(Cl)cccc1Cl)NCc1ccccc1 | 1 | 20 | . | . | . | .
CCOc1ccc(-n2cc(C(=O)NC(C)C)c3cc(OC)c(OC)cc3c2=O)cc1 | 54* | 0 | . | . | . | .
COc1ccccc1N1C(N)=NC(N)=NC1(C)C | 79* | 10 | -6 | -3 | 4 | -55
O=C(Nc1ccccc1-c1ccccc1)c1ccc(NC(=O)c2ccco2)cc1 | -18 | 11 | . | . | . | .
Nc1ncnc2oc(-c3ccco3)c(-c3ccco3)c12 | 56* | -28 | 5 | 5 | . | .
CC(=O)C(CC(=O)N1CCCc2ccccc21)C(=O)Nc1ccc(F)cc1 (stereo not drawn) | -40 | -9 | . | . | . | .
Cc1ccc(Nc2c3c(nc4ncnn24)CCC3)cc1 | -2 | 10 | 0 | . | . | .
O=C(COc1ccc2ccccc2c1)Nc1cccc2cccnc12 | -8 | 9 | . | . | . | .
c1ccc(COc2ccc(-c3csnn3)cc2)cc1 | -14 | 4 | . | . | . | .
Cn1nnnc1SCC(=O)Nc1ccc(N2CCOCC2)cc1 | 75* | -13 | 1 | . | -3 | -54
O=c1[nH]cnc2cc(-c3ccccc3)sc12 | 80* | 5 | 15 | 10 | 73* | -54
SMILES | PLK1 kinase inh | Plk1 PBD FP | PKA inh | ROCK2 blocker | PLK1 inh conf | TR-FRET interf | others
CC1(C)Cc2c(C#N)c(NCCCO)nc(-c3ccccc3)c2CO1 | 67* | -5 | 8 | -6 | . | .
N#Cc1c(/N=C/c2ccc(Br)s2)sc2c1CCC2 | -12 | -18 | . | . | . | .
COc1cccc(CNS(=O)(=O)/C=C/c2ccc3c(c2)OCO3)c1 | -2 | 16 | . | . | . | .
CCOC(=O)c1oc2ccc(Br)cc2c1NC(=O)CN1CCN(C)CC1 | -9 | -13 | 0 | 3 | . | .
Cc1ccc(CSCC(=O)N2CCN(c3ccc(F)cc3)CC2)cc1 | 109* | 2 | . | . | -8 | -57
Cc1cccc(N=Nc2c(N)n[nH]c2-c2ccc(Cl)cc2)c1 | 71* | -3 | . | . | 59* | -49
Cc1cc(NC(=O)CSc2nc3ccc(Cl)cc3[nH]2)no1 | 50* | 10 | . | . | . | .
CCOC(=O)CSc1nc2ccccc2c(=O)[nH]1 | 72* | 2 | 8 | 4 | -9 | -49
